In PubChem BioAssay (NCI):
About 83,000 compounds went through this panel and 20% of them were active in at least one assay; those are over-represented in the sample as a whole.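 Step 1: grow cells in 96-well plates. Step 2: add test compound at a single concentration. Step 3: incubate 48 h. Step 4: record percent growth.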 Activity calls are given as the source filed them. How the source made its calls: active means growth percent below 10; inactive means the rest.

How the values were obtained:
Test in all cases: NCI-60 one-dose screen, 48 h (100 = growth as untreated, 0 = no growth, -100 = all killed)
[1] = test system: SR leukemia; conditions: 10 µM unless noted
[2] = test system: RPMI-8226 leukemia; conditions: 10 µM unless noted
[3] = test system: OVCAR-8 ovarian; conditions: 10 µM unless noted
[4] = test system: OVCAR-5 ovarian; conditions: 10 µM unless noted
[5] = test system: OVCAR-4 ovarian; conditions: 10 µM unless noted
[6] = test system: SK-OV-3 ovarian; conditions: 10 µM unless noted
[7] = test system: IGROV1 ovarian; conditions: 10 µM unless noted
[8] = test system: OVCAR-3 ovarian; conditions: 10 µM unless noted
[9] = test system: HS 578T breast; conditions: 10 µM
[10] = test system: NCI/ADR-RES ovarian; conditions: 10 µM unless noted
[11] = test system: T-47D breast; conditions: 10 µM unless noted
[12] = test system: MDA-MB-435 melanoma; conditions: 10 µM unless noted
[13] = test system: SW-620 colon; conditions: 10 µM unless noted
[14] = test system: MCF7 breast; conditions: 10 µM unless noted
[15] = test system: HCT-116 colon; conditions: 10 µM unless noted
[16] = test system: HCC-2998 colon; conditions: 10 µM
[17] = test system: KM12 colon; conditions: 10 µM unless noted
[18] = test system: BT-549 breast; conditions: 10 µM unless noted

Measured: growth

Oc1ccc(C(c2ccc(O)cc2)C(Cl)(Cl)Cl)cc1
inactive: [1] 87.8% | [2] 83.4% | [3] 103% | [4] 88.5% | [5] 94.2% | [6] 118% | [7] 93% | [8] 105% | [9] 88.3% | [10] 94.9% | [11] 94.3% | [12] 104% | [13] 114% | [14] 111% | [15] 83.8% | [16] 122% | [17] 104%

NS(=O)(=O)c1ccc(CCN2C(=O)/C(=C\c3ccc(Cl)cc3)C=C2c2ccc3ccccc3c2)cc1
inactive: [1] 83.3% | [2] 89.6% | [3] 83.7% | [4] 89.5% | [5] 95.3% | [6] 84% | [7] 94.2% | [8] 104% | [9] 101% | [11] 71.8% | [18] 95.1% | [12] 97% | [13] 106% | [14] 90.6% | [15] 89.5% | [16] 94.8% | [17] 93%

COc1cc2c(cc1OCCCCN1CCN(CC(=O)Nc3ccc(Cl)cc3C(=O)c3ccccc3Cl)CC1)N=CC1CCCN1C2=O (stereo not given)
active: [1] -66.7% | [2] -74% | [3] -65.5% | [4] -51.7% | [5] -91.4% | [6] -76% | [7] -88.2% | [8] -94.6% | [9] -66.4% | [10] 2.24% | [11] -65.4% | [12] -93.8% | [13] -57% | [14] -67.1% | [15] -66.2% | [17] -55.5%

Ic1ccccc1-c1ccccc1
inactive: [1] 102% | [2] 103% | [3] 110% | [4] 114% | [5] 109% | [6] 111% | [7] 117% | [8] 111% | [9] 102% | [10] 110% | [11] 107% | [12] 121% | [13] 102% | [14] 103% | [15] 111% | [16] 114% | [17] 109%

Fc1ccc(NCc2cn(-c3ccccc3)nc2-c2ccc(OCc3ccccc3)cc2)cc1Cl
inactive: [1] 96.1% | [2] 98% | [3] 105% | [4] 86.6% | [5] 97.5% | [6] 82.3% | [7] 96.9% | [8] 97.3% | [9] 104% | [11] 79.8% | [18] 89.6% | [12] 102% | [13] 108% | [14] 94.1% | [15] 76.8% | [16] 102% | [17] 98%

Cc1c(N)ccc(-c2ccc(N)c(C)c2S(=O)(=O)O)c1S(=O)(=O)O
inactive: [1] 102% | [2] 107% | [3] 107% | [4] 101% | [5] 112% | [6] 111% | [7] 110% | [8] 124% | [9] 106% | [10] 102% | [11] 106% | [12] 114% | [13] 109% | [14] 108% | [15] 101% | [16] 102% | [17] 116%

O=[N+]([O-])c1cc(Br)cc2c1[nH]c1ccc(Br)cc12
active: [5] -26.5%
inactive: [1] 77.2% | [2] 78.2% | [3] 57.7% | [4] 80.4% | [6] 34.5% | [7] 36.6% | [8] 43.3% | [9] 65.4% | [10] 70.4% | [11] 42.9% | [12] 86.4% | [14] 45.8% | [15] 36.6% | [16] 94.3% | [17] 71.4%

COc1ccc2c(CCC(c3ccccc3)c3ccccc3)c3[n+](cc2c1OC)CCc1cc2c(cc1-3)OCO2
inactive: [4] 29% | [5] 13.3% | [7] 22.9% | [9] 20.7% | [10] 78.9%
active: [1] -29.9% | [2] -9.79% | [3] 2.77% | [6] -12.8% | [8] -0.03% | [11] 5.67% | [18] -29.1% | [12] -72% | [14] 9.86% | [15] 6.81% | [16] -13.7% | [17] -76.7%

CNC(=O)c1cc(Oc2cccc3nc(Nc4ccc(Oc5ccccc5)cc4)ccc23)ccn1
inactive: [1] 30.2% | [2] 47.9% | [3] 75.8% | [4] 83.4% | [5] 52.1% | [6] 87.1% | [7] 92.4% | [8] 72.7% | [9] 81.9% | [10] 72.6% | [11] 43.3% | [18] 57.2% | [12] 66.1% | [13] 87.8% | [14] 43.2% | [15] 48% | [16] 94% | [17] 67.8%

CCNC(=O)Nc1nc2ccc(Oc3ccnc(C(=O)NC)c3)cc2s1
inactive: [1] 30.4% | [2] 85% | [3] 91.6% | [4] 92.9% | [5] 83% | [6] 88.1% | [7] 90% | [8] 83.1% | [9] 87.3% | [11] 62.6% | [18] 90.6% | [13] 45.8% | [14] 36.9% | [15] 56% | [16] 71.9% | [17] 33.4%
active: [12] 3.1%

CC(=O)C(C(C)=O)C(c1ccccc1)C(C(C)=O)C(C)=O
inactive: [1] 105% | [2] 98.7% | [3] 96.5% | [4] 102% | [5] 87.1% | [6] 95.4% | [7] 104% | [8] 116% | [9] 99.8% | [10] 94.5% | [11] 102% | [18] 105% | [12] 104% | [14] 90.2% | [15] 91.3% | [16] 106% | [17] 110%

CC(C)n1c(NCCc2ccc(O)c(O)c2)nc2c1c(=O)n(C)c(=O)n2C
inactive: [1] 87.2% | [2] 77.4% | [3] 104% | [4] 79.2% | [5] 90.9% | [6] 108% | [7] 110% | [8] 102% | [9] 99.5% | [11] 93.7% | [18] 84.5% | [12] 98.5% | [13] 102% | [14] 95.4% | [15] 97% | [16] 86.9% | [17] 91%

c1cn2cc(-c3ccc4cn[nH]c4c3)nc(Nc3ccc(N4CCOCC4)cc3)c2n1
active: [5] 3.99%
inactive: [1] 50% | [2] 63.4% | [3] 20% | [4] 64.2% | [6] 21% | [7] 58.7% | [8] 71.9% | [10] 39.2% | [11] 49.2% | [18] 66.2% | [12] 76.8% | [13] 69.2% | [14] 66.2% | [15] 52.4%

Cc1ccc(N)cc1CN1C(=O)c2ccccc2C1=O
inactive: [1] 87.4% | [2] 99.3% | [3] 101% | [4] 104% | [5] 110% | [6] 94.2% | [7] 105% | [8] 117% | [9] 106% | [10] 107% | [11] 110% | [12] 106% | [13] 108% | [14] 108% | [15] 93.4% | [16] 104% | [17] 111%

COC(=O)[C@]12CC[C@@H](C)[C@H](C)[C@@H]1C1=CC[C@@H]3[C@@]4(C)C(C=O)=C[C@@](C)(COS(C)(=O)=O)C4=CC[C@@]3(C)[C@]1(C)CC2
inactive: [6] 17.1%
active: [1] -15.6% | [2] -4.75% | [3] -12% | [4] -35.9% | [5] -61.1% | [7] -24.1% | [8] -85.7% | [9] -24.1% | [10] -25.4% | [11] -10.6% | [18] -43.5% | [12] -73.8% | [13] -85.2% | [14] -16.8% | [15] -81.2% | [16] -83.5% | [17] -73%

COC(=O)[C@]12CC[C@@H](C)[C@H](C)[C@@H]1C1=CC[C@@H]3[C@@]4(C)C[C@@H](OC(=O)/C=C/c5ccccc5)[C@H](O)[C@@](C)(CO)[C@@H]4[C@H](O)C[C@@]3(C)[C@]1(C)CC2
active: [1] -18.4% | [2] 9.79% | [4] -27.6% | [8] -37.1% | [9] -0.549% | [10] 7.34% | [13] -58.6% | [15] -56.4% | [16] -41.8% | [17] -2.35%
inactive: [3] 14.6% | [5] 23.3% | [6] 41.9% | [7] 31.2% | [11] 13.2% | [18] 34.4% | [12] 11.5% | [14] 14.3%

N#CC(C#N)=NO
inactive: [1] 97.1% | [2] 101% | [3] 103% | [4] 104% | [5] 113% | [6] 89.1% | [7] 101% | [8] 111% | [9] 99.6% | [10] 100% | [11] 102% | [18] 103% | [13] 100% | [14] 96.1% | [15] 92.5% | [16] 96.3% | [17] 103%

COc1ccc(-c2cc3c(oc2=O)-c2ccccc2OC3OC(C)=O)cc1 (stereo not given)
inactive: [1] 80.7% | [2] 83.1% | [3] 107% | [4] 111% | [5] 90.7% | [6] 93.4% | [7] 103% | [8] 109% | [9] 89% | [10] 93.8% | [11] 68.5% | [18] 102% | [12] 110% | [13] 98.7% | [14] 89.6% | [15] 74% | [17] 111%
